From PubChem
Compounds with a hit are over-represented: about 2.8% of the library has one in this group of screens.
Pol eta inh-1 – inhibitors of human DNA polymerase eta; AID 588591; Potency, µM (highest dose often 114 µM), for inactives: at the highest dose activity change, negative = inhibition, actives largely listed as inhibitors; 390,000 tested, 1.2% active; recombinant Pol eta, fluorescent DNA replication assay; Q9Y253; further: potency means the concentration at half of the fitted maximal effect; on the % scale 0 is the no-effect control and ±100 the full control effect
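Pol eta at 10 nM preincubated with compounds 15 min at room temperature; reaction started with fluorescent substrate (50 nM final) and read kinetically at 0 and 10 min.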
Pol kappa inh-1 – blocks human DNA polymerase kappa activity; Q9UBT6; purified Pol kappa, fluorescent DNA synthesis assay, 10 min; Potency, µM (highest dose often 107 µM), without a hit: top-dose activity, negative = inhibition, usual class: inhibitors; 400,000 tested, 0.53% active; further: potency means the concentration at half of the fitted maximal effect; on the % scale 0 is the no-effect control and ±100 the full control effect
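Activity was followed as the change in fluorescence between reads at 0 and 10 min after starting the reaction with 50 nM substrate. Beforehand, 10 nM polymerase had been preincubated with compound for 15 min at room temperature.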
PI4K2A block – blocks human PI4K2A kinase activity | Q9BTU6 | purified PI4K2A, ADP-Glo luminescence, 1 h; hits give low values | activity change, negative = inhibition, % at 76.9 µM | 420,000 tested, 0.13% active; in the data active means activity change below about -50%; inconclusive means mostly about -30% to -49%;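 further: -100% = wells without enzyme as full effect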
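In this quantitative HTS, ADP production by PI4K2A was quantified luminescently after 1 h at ambient temperature; 100 microM adenosine served as plate-quality control.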
POLB inh – DNA polymerase beta (human) inhibition; P06746; Pol beta primer extension/strand displacement, fluorescence kinetic; Potency, µM (titrated, usually from 114 µM), for inactives: at the highest dose activity change, negative = inhibition, actives largely listed as inhibitors; 340,000 tested, 1.3% active; AID 485314; further: potency means the concentration at half of the fitted maximal effect; on the % scale 0 is the no-effect control and ±100 the full control effect
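Homogeneous kinetic assay of primer extension and strand displacement by 10 nM Pol beta, preincubated 15 min at room temperature with compound before 50 nM substrate (final) was added. Read at 0 and 10 min; four-parameter Hill fit.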
POLI inh – DNA polymerase iota (human) inhibition; Q9UNA4; Pol iota fluorescent replication assay, 10 min; Potency, µM (top dose mostly 115 µM), for the others: at the highest dose activity, negative = inhibition, usual class: inhibitors; 390,000 tested, 1% active; AID 588590; further: potency means the concentration at half of the fitted maximal effect
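Pol iota at 10 nM preincubated 15 min with compounds at room temperature; reaction started with fluorescent substrate, 50 nM final. Fluorescence read kinetically at 0 and 10 min; buffer-only wells as negative control.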
PI5P4Ka inh – blocks human PI5P4K alpha kinase activity; P48426; PI5P4Kalpha enzyme, ADP-Glo luminescence, 60 min; hits give low values; max response, %; 330,000 tested, 1.2% active; active means max response of -50% or lower; inconclusive means between -30% and -50%; inactive means -30% or higher; further: value at the top dose of about 77 µM; on the % scale 0 is the no-effect control and ±100 the full control effect
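Human PI5P4Kalpha with substrate in 0.038 M HEPES pH 7.4, 0.28 mM EGTA, 0.1% CHAPS, 5% DMSO; reaction started with 5 microM ATP (final), 60 min at room temperature. ADP formed read by ADP-Glo luminescence.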
BAZ2B confirm – inhibits human BAZ2B bromodomain, hit validation. shares compounds with Pol kappa inh-1. AlphaScreen BAZ2B / biotin-H3K14Ac peptide displacement. Potency, µM, usual class: inhibitors. 25 tested, 100% active. AID 588809; calls by dose curve
BAZ2B bead ctr – AlphaScreen signal interference, BAZ2B hit counter-screen; Potency, µM (top dose mostly 57.1 µM), for the others: at the highest dose activity change, negative = inhibition, most hits filed as inhibitors; 25 tested, under 10 active; AlphaScreen biotin-His6 peptide bead counterscreen, signal decrease; shares compounds with Pol kappa inh-1; AID 588859;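 active means clear concentration-dependent signal drop in the bead assay lacking the target, so a primary-screen artifact; inconclusive means weak, partial or single-dose response; inactive means no response, so a real primary hit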
PGK validate – TbPGK inhibition, hit validation | shares compounds with Pol kappa inh-1 | TbPGK coupled GAPDH assay, Kinase-Glo luminescence | Potency, µM (top dose mostly 57.5 µM), for inactives: top-dose activity change, negative = inhibition, actives largely listed as inhibitors | 500 tested, 79% active | AID 686980; further: potency means the concentration at half of the fitted maximal effect; on the % scale 0 is the no-effect control and ±100 the full control effect; nearly all actives have a fitted effect of over 65% in size
Target sequence (P07378 whole entry, looked up): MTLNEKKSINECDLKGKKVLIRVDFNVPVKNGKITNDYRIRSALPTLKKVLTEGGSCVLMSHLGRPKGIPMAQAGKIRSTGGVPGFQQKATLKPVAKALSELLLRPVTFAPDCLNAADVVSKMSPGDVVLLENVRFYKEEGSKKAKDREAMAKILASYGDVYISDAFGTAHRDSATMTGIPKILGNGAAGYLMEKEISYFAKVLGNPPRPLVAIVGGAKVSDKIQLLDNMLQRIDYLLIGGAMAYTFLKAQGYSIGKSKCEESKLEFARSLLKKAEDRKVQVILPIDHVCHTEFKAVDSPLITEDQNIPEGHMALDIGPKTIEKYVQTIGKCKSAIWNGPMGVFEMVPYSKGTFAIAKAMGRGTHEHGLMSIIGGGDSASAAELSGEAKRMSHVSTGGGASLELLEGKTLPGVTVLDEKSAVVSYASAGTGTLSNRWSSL
POLI cherry-pick – Inhibitors of human DNA polymerase iota, confirmation; shares compounds with Pol kappa inh-1; Pol iota primer extension, TAMRA/BHQ fluorescence; Potency, µM, hits mostly inhibitors; 1,500 tested, 77% active; further: potency means the concentration at half of the fitted maximal effect
GALK confirm – confirmation of human galactokinase (GALK) inhibitors; shares compounds with Pol eta inh-1; purified GALK, Kinase-Glo ATP depletion luminescence; Potency, µM (series often up to 115 µM), without a hit: top-dose activity, negative = inhibition, most hits filed as inhibitors; 150 tested, 70% active
Redox cycling – generates H2O2 by redox cycling, flagging GALK artifacts; shares compounds with Pol eta inh-1; Phenol red-HRP H2O2 redox cycling, absorbance 600 nm; Potency, µM (doses to about 115 µM), without a hit: at the top dose activity change, negative = H2O2 signal, hits mostly inhibitors; 150 tested, 40% active
HEK293 viability – reduces HEK-293 cell viability in GALK counter-screen; shares compounds with Pol eta inh-1; HEK-293 viability, ATP luminescence (CellTiter-Glo), 24/48 h; Potency, µM (doses to about 46.1 µM), for the others: at the top dose activity change, negative = cytotoxicity, hits mostly inhibitors; 170 tested, 10% active; further: potency means the concentration at half of the fitted maximal effect; on the % scale 0 is the no-effect control and ±100 the full control effect
Pol kappa inh-2 – confirmation of human DNA polymerase kappa inhibitors | shares compounds with Pol eta inh-1 | purified Pol-kappa, fluorescent strand-displacement substrate | Potency, µM, actives largely listed as inhibitors | 920 tested, 76% active | AID 720501; further: potency means the concentration at half of the fitted maximal effect
Pol eta inh-2 – confirmation of human DNA polymerase eta inhibitors. Potency, µM, most hits filed as inhibitors. 2,600 tested, 64% active. Pol eta primer extension, TAMRA/BHQ fluorescence, 10 min. shares compounds with Pol eta inh-1; further: potency means the concentration at half of the fitted maximal effect
ADP-Glo counter – ADP-Glo luciferase interference, PI5P4K counter-screen; Potency, µM (top dose mostly 76.9 µM), without a hit: top-dose activity change, negative = inhibition, usual class: inhibitors; ADP-Glo detection counter-screen, luciferase luminescence, no enzyme; shares compounds with PI5P4Ka inh; AID 743285; 1,100 tested, under 10 active
Numbers without * were called inactive; [ ] = dose if it differs, or a comment. Unless noted, the call rests on the fitted dose curve; in most records, active means well fitted curve in the direction sought with a large enough effect; inconclusive means small, poorly fitted or top-dose-only effect, or another doubt; inactive means no such curve, though single readings can be large; an effect the other way counts as inactive or inconclusive.

How did Cn1ncnc2c(=O)n(C)c(=O)nc1-2 do in these assays?
Pol eta inh-1: 0.71µM*; Pol kappa inh-1: 5%; PI4K2A block: -52*; POLB inh: inconclusive; POLI inh: -72%; PI5P4Ka inh: 0; PGK validate: 1.5µM*; POLI cherry-pick: 5.3*; GALK confirm: 1.1µM*; Redox cycling: 0.6µM*; HEK293 viability: 3.1µM*; Pol eta inh-2: 5.4*

What do the screens show for `COc1nnc(-c2ccc(N3CCCCC3)c(NC(=O)c3ccc(Cl)cc3)c2)c2ccccc12`?
Pol eta inh-1: -15%; Pol kappa inh-1: -19%; PI4K2A block: 7; POLB inh: -2%; POLI inh: 41%

What do the screens show for `Cc1ccc(-c2nc3c(=O)n(C)c(=O)nc-3n(C)n2)cc1`?
Pol kappa inh-1: -22%; POLI inh: -123%; POLI cherry-pick: 1.7*; Pol eta inh-2: 0.85*

How did CSc1nc(N)c(N=Nc2ccc([As](=O)(O)O)cc2)c(=O)[nH]1 do in these assays?
Pol eta inh-1: 50µM*; Pol kappa inh-1: -24%; PI4K2A block: -11; POLB inh: 35µM*; POLI inh: 8.9µM*; PI5P4Ka inh: -18; POLI cherry-pick: 42*; Pol eta inh-2: 76*

How did Cc1cc(/C=C2\C(=O)NC(=O)N(c3ccccc3F)C2=O)c(C)n1-c1cc(C(=O)O)cc(C(=O)O)c1 do in these assays?
Pol eta inh-1: 3.2µM*; Pol kappa inh-1: inconclusive; PI4K2A block: -25; POLB inh: 10µM*; POLI inh: inconclusive; PI5P4Ka inh: -78*; PGK validate: inconclusive; POLI cherry-pick: 19*; Pol eta inh-2: 7.6*

What do the screens show for `NN=C1C(Cl)=C(Cl)C(Cl)=C1Cl`?
Pol eta inh-1: inconclusive; PI4K2A block: -20; PI5P4Ka inh: -30; POLI cherry-pick: 67*; Pol kappa inh-2: inconclusive; Pol eta inh-2: inconclusive

What do the screens show for `Cc1ccccc1NC(=O)CCl`?
Pol eta inh-1: 0%; Pol kappa inh-1: 7%; PI4K2A block: 0; POLB inh: -2%; POLI inh: -13%; PI5P4Ka inh: -1

Results for Nc1ncc(S(=O)(=O)c2ccc(Cl)cc2)c(N)n1 ?
Pol eta inh-1: -25%; Pol kappa inh-1: -3%; PI4K2A block: -3; POLB inh: -1%; POLI inh: inconclusive; PI5P4Ka inh: -4

What do the screens show for `COc1ccc(OC)c(NC(=O)COC(=O)c2cc3c(s2)CCC3)c1`?
Pol eta inh-1: 10µM*; Pol kappa inh-1: 13µM*; PI4K2A block: -20; POLB inh: 7.9µM*; POLI inh: 3.5µM*; PI5P4Ka inh: -83*; BAZ2B confirm: 22*; BAZ2B bead ctr: inconclusive; PGK validate: 4.6µM*; POLI cherry-pick: 9.5*; Pol eta inh-2: 15*; ADP-Glo counter: -1%

Results for CC(Cc1ccc(O)cc1)NCC(O)c1ccc(O)c(O)c1 (stereo unspecified) ?
Pol eta inh-1: 4µM*; PI4K2A block: -8; PI5P4Ka inh: -59*; POLI cherry-pick: 15*; Pol kappa inh-2: 3.4*; Pol eta inh-2: 12*

What do the screens show for `C#C[C@]1(O)C=C[C@H]2[C@@H]3CCC4=CC(=O)CC[C@@H]4[C@H]3CC[C@@]21CC`?
PI4K2A block: -3

What do the screens show for `CCC(=NCCO)c1c(O)n(C2CCCCC2)c(=O)[nH]c1=O`?
Pol eta inh-1: -9%; Pol kappa inh-1: 2%; PI4K2A block: -13; POLB inh: -1%; POLI inh: 0%; PI5P4Ka inh: -4

Results for CCN(CC)c1ccc(/C=C2\C(=O)NC(=O)N(Cc3ccco3)C2=O)cc1 ?
Pol eta inh-1: 22µM*; Pol kappa inh-1: 79µM*; PI4K2A block: -28; POLB inh: inconclusive; POLI inh: 20µM*; PI5P4Ka inh: -57*; Pol kappa inh-2: 34*; Pol eta inh-2: inconclusive

How did O=c1[nH]c(=S)n(-c2ccccc2F)c(O)c1C=NCc1ccco1 do in these assays?
Pol eta inh-1: -1%; Pol kappa inh-1: 3%; PI4K2A block: -5; POLB inh: 13%; POLI inh: 8%; PI5P4Ka inh: 4
